Vaccinia Venus: vaccinia inhibition (Venus reporter); Vaccinia virus Venus reporter expression, fluorescence; Potency, µM (top dose mostly 36.5 µM), for the others: at the highest dose activity change, negative = inhibition, hits mostly inhibitors; 330,000 tested, 0.46% active; AID 720580; calls by dose curve; tested in A549 cells; note: potency is the fitted concentration of half-maximal effect; nearly all actives have a fitted effect of over 30% in size
MARV entry inh: Marburg virus entry inhibition | Marburg virus pseudotyped entry inhibition, cell reporter | Potency, µM (highest dose often 37.8 µM), for the others: at the highest dose activity change, negative = inhibition, actives largely listed as inhibitors | 300,000 tested, 1.8% active | AID 540276; calls by dose curve; tested in HEK293 cells; note: potency is the fitted concentration of half-maximal effect
FMDV inh: foot and mouth disease virus antiviral activity; FMDV antiviral cell-based qHTS; Potency, µM (top dose mostly 57.9 µM), inactives show top-dose activity change, negative = inhibition, usual class: inhibitors; 410,000 tested, 1.2% active; AID 1159524; calls by dose curve; tested in HEK293T cells; note: read-out not given here; potency is the fitted concentration of half-maximal effect; nearly all actives have a fitted effect of over 45% in size
Vaccinia mCherry: inhibitors of vaccinia virus infection (mCherry reporter signal); Vaccinia virus mCherry reporter infection, fluorescence; Potency, µM (series often up to 36.5 µM), for inactives: top-dose activity change, negative = inhibition, actives largely listed as inhibitors; 310,000 tested, 0.63% active; calls by dose curve; tested in A549 cells; note: potency is the fitted concentration of half-maximal effect; nearly all actives have a fitted effect of over 35% in size
LASV entry inh: blocks Lassa virus binding to or entry into cells; Lassa virus pseudotype entry inhibition, cell reporter; Potency, µM (titrated, usually from 37.9 µM), for inactives: top-dose activity change, negative = inhibition, most hits filed as inhibitors; 300,000 tested, 1.2% active; AID 540256; calls by dose curve; tested in HEK293 cells; note: potency is the fitted concentration of half-maximal effect; nearly all actives have a fitted effect of over 50% in size
HCMV inh: inhibitors of human cytomegalovirus; HFF cells, HCMV-luciferase reporter, 72 h; hits give low values; activity change, negative = inhibition, % at 57.5 µM; 410,000 tested, 4.5% active; in the data active = activity change below about -60%; inconclusive = no clear call, values can overlap the other calls; inactive = above about -39%
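Two-dose cell screen: HFF monolayers treated with compounds and infected with luciferase-expressing HCMV at 1 PFU/cell, 72 h at 37C, then lysed for luciferase measurement.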
The depositor's hits bear a star; i = inactive; u = inconclusive; x = no result shown; [ ] = dose if it differs, or a comment. A selection: hits, their analogues and other compounds. The true share with any hit is near 6.5%. % is set by controls: 0 for no effect and ±100 for the full control effect.

SMILES	Vaccinia Venus	MARV entry inh	FMDV inh	Vaccinia mCherry	LASV entry inh	HCMV inh
CC(=O)NCCc1nc2cc(NC(=O)COc3ccc(C)cc3)ccc2n1C	-12%	u	7%	-5%	8%	25
Fc1ccc(Nc2nc(SCc3cccc(Cl)c3)nc3ccccc23)cc1	-21%	x	-26%	-17%	21%[46.1 µM]	-95*
COc1ccc(-n2c(-c3ccccc3Br)nc3ccccc3c2=O)cc1	-8%	-3%[46.1 µM]	-5%	i	-20%[46.1 µM]	-63*
COc1ccc(NC(=O)C2CC23CCN(Cc2cccc4ncccc24)CC3)cc1Cl (centres undefined)	-14%	x	-18%	-18%	x	x
O=C(Nc1ccccc1F)Nc1cc(S(=O)(=O)N2CCOCC2)ccc1N1CCCC1	6%	-14%	15%	i	u	-3
Cc1cc(SCC(=O)Nc2ccc(C(F)(F)F)cc2)nc(=O)[nH]1	-9%	x	u	-10%	1%[46.1 µM]	-20
CCCCOc1cccc(C(=O)Nc2cc(NC(=O)c3ccco3)ccc2OC)c1	-6%	u	0%	-3%	-24%[46.1 µM]	-104*
CC1CCCN(CCCNC(=O)c2ccc3c(c2)N(Cc2cccc(Cl)c2)C(=O)c2ccccc2S3=O)C1 (centres undefined)	u	x	-1%	-14%	x	-81*
C[C@]1(c2cnc(Nc3ccccc3)s2)CCC(=O)O1	x	-10%[46.1 µM]	x	x	x	x
O=C(OCC(=O)N(CCc1ccccc1)Cc1ccccc1)c1cccc(S(=O)(=O)N2CCOCC2)c1	x	x	u	x	x	-27
Nc1c(C(=O)NCc2ccco2)c2nc3ccccc3nc2n1CCN1CCCCC1	-20%	8.2µM*	x	-12%	-2%	-68*
Nc1ccc(NS(=O)(=O)c2ccccc2)cc1	x	x	-15%	x	x	12
CCc1ccccc1NC(=O)CN(C)C(=O)Cn1ncc(Cl)c(Cl)c1=O	u	u	35µM*	u	u	-99*
Cc1nn(-c2ccccc2)c(C)c1/C=N/Nc1nc2ccccc2[nH]1	-5%	13µM*	u	u	u	u
CC(=O)OCC1O[C@@H](O[C@@H]2C[C@H]3C(C)(C)[C@H](OC(C)=O)CC[C@]3(C)[C@H]3CC[C@]45C[C@]4(CC[C@H]5[C@@H](C)C[C@@H](O)[C@H](O)C(C)(C)O)[C@@]32C)[C@H](O)[C@@H](O)[C@@H]1O (some centres undefined)	x	u	x	x	15µM*	x
CCCCc1nc2ccccc2c(=O)n1-c1ccc(Cl)cc1[N+](=O)[O-]	x	u	-3%	x	28%	-62*
Cc1nc(-c2ccc(S(=O)(=O)N3CCN(c4cccc(C)c4C)CC3)cc2)co1	-13%	u	-19%	-5%	u	u
COCCNC(=S)N/N=C(\C)c1ccc(Cl)s1	-24%	6%[46.1 µM]	0%	8.9µM*	-10%	-29
CCOC(=O)Cc1c(Sc2ccccc2)c2cc(C)ccc2n1C	0%	u	0%	-10%	-1%	-60*
CC(C)c1nc2oc3c(NCCO)ncnc3c2c2c1COC(C)(C)C2	x	x	-9%	x	x	40
NC(=O)CN1C(=O)NC2(CCCc3sccc32)C1=O (centres undefined)	-8%	8%[46.1 µM]	21%	i	0%	24
CC(=O)N1CCc2cc(S(=O)(=O)NCCC(=O)NCCc3ccc(C)cc3)ccc21	-22%	u	u	-9%	u	-15
Cc1cc(C(=O)COc2ccc(-c3nnco3)cc2)c(C)n1Cc1ccccc1	x	u	u	x	u	-70*
COc1ccc(-c2nc3cc(C)ccc3cc2CN(C(=O)c2csc(C)n2)C2CC2)cc1OC	-2%	x	-8%	-7%	x	x
COC(=O)/C(C#N)=C1/C=Cc2ccccc2N1	-13%	u	29%	-13%	-1%[46.1 µM]	42
CC(C)NC(=S)NC(=O)c1ccc(-c2ccccc2)cc1	-16%	u	-25%	-24%	-3%	-81*
COc1ccc(OC)c(-c2cc(C(=O)Nc3cccc(Cl)c3C)no2)c1	-7%	8%[46.1 µM]	1%	-5%	-4%[46.1 µM]	-19
COc1cc(-n2c(N)c(C(=O)NCc3ccco3)c3nc4ccccc4nc32)cc(OC)c1OC	x	u	-13%	x	-18%	-39
CCOC(=O)CCN1C(=O)[C@@H]2[C@H]3[C@H](O)[C@H](O)CC(=NNC(=O)OCc4ccc(OC)cc4)[C@@H]3CC[C@H]2C1=O	x	12%[14.2 µM]	x	x	u	x
CCCCCn1c(=O)[nH]c2cc(C(=O)NCc3ccccc3)ccc2c1=O	-1%	-4%[46.1 µM]	0%	-5%	2%[46.1 µM]	-23
